KCNQ2 block = inhibitors of rat KCNQ2 potassium channel. O88943. B-score at 10 µM. CHO-K1 KCNQ2, FluxOR thallium flux, 20 min; hits give low values. 310,000 tested, 1.1% active. AID 2156;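 active = fluorescence ratio B-score at most minus 3 library SDs, with starting brightness B-score within 2 library SDs, cut at about -5.5 in these data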
Target sequence (O88943 whole entry, looked up): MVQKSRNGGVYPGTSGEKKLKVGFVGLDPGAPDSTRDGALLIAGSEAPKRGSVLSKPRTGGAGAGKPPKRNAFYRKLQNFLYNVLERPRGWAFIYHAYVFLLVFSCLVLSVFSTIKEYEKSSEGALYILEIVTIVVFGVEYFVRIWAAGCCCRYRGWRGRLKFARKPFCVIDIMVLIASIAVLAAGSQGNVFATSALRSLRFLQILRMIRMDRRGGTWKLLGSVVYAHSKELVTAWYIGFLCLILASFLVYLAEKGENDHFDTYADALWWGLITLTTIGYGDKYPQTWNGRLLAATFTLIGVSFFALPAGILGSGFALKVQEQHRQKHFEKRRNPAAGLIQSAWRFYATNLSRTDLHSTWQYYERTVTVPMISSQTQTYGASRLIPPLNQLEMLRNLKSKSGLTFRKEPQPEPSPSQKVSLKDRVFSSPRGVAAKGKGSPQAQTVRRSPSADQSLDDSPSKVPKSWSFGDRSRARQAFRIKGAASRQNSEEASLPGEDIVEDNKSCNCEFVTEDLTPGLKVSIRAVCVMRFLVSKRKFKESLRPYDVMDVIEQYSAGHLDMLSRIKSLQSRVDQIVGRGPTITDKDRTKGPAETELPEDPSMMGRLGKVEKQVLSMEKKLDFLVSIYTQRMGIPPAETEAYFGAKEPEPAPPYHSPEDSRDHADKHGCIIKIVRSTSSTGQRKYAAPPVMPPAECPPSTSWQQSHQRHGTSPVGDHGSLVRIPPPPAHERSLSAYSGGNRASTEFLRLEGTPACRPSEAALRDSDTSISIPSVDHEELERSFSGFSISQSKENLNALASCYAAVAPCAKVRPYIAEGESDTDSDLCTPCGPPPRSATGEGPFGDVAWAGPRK
KCNQ2 pot = potentiators of rat KCNQ2 potassium channel; B-score at 10 µM; AID 2239; 310,000 tested, 0.54% active; CHO-K1 KCNQ2, FluxOR thallium flux fluorescence; hits give high values; O88943;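 active = fluorescence ratio B-score at least 3 SD of library B-scores, with initial fluorescence B-score within 3 of them, cut at about 5.3 in these data; same plate scores as AID 2156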;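 also: B-score of peak minus minimum over baseline fluorescence ratio after K+ and Tl+ stimulus; positive B-score means potentiation of KCNQ2 with more thallium influx and brighter signal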
* hit, by the source's call. Sampled rows, rich in hits. Any-hit rate of the full collection: about 1.6%.

What do the screens show for `CN1C(=O)NC(c2ccccc2[N+](=O)[O-])C2=C1CCCC2=O` (centres undefined)?
KCNQ2 block: inactive

How did CN1CCN(c2nc3c(c(=O)[nH]c(=O)n3C)n2Cc2ccc(Cl)cc2)CC1 do in these assays?
KCNQ2 block: inactive

Results for CC(=O)c1sc(NC(=O)C2CCN(C(=O)c3ccc(F)cc3)CC2)nc1-c1ccccc1 ?
KCNQ2 block: inactive; KCNQ2 pot: 0.02

Results for Cc1ccc(-c2ccc(C(=O)Nc3ccccc3)o2)c2ccccc12 ?
KCNQ2 block: -5.7*; KCNQ2 pot: -5.7

Results for Cc1ccc(NC(=O)CN2C(=O)NC3(CCc4ccccc43)C2=O)cc1S(=O)(=O)N1CCCCC1 (centres undefined) ?
KCNQ2 block: inactive

What do the screens show for `COc1ccccc1C(=O)NNC(=S)NC(=O)c1sc2ccccc2c1Cl`?
KCNQ2 block: inactive; KCNQ2 pot: 16*

What do the screens show for `CCOC(=O)CNc1c(-c2ccc(O)cc2)nc2ccc(Cl)cn12`?
KCNQ2 block: -5.7*; KCNQ2 pot: -5.7

What do the screens show for `COc1ccc(OC)c(C(=O)CSc2nccc(-c3ccc(Br)cc3)n2)c1`?
KCNQ2 block: -6.4*; KCNQ2 pot: -6.4

Results for Cc1occc1C(=O)Nc1ccccc1C(=O)O ?
KCNQ2 block: inactive

How did COc1ccc(C2NC3=C(CCCC3)C(C#N)(C#N)C2(C#N)C#N)cc1 (centres undefined) do in these assays?
KCNQ2 block: -5.8*; KCNQ2 pot: -5.8

How did COc1ccc(S(=O)(=O)N2CCN(C(c3ccccc3)c3ccccc3)CC2)cc1NC(C)=O do in these assays?
KCNQ2 block: inactive

How did Cc1ccc2c(c1)cc(CN(Cc1ccco1)C(=O)N1CCOCC1)c1nnnn12 do in these assays?
KCNQ2 block: -8.8*; KCNQ2 pot: -8.8

How did CC1(C)CCN2CCC(C)(C)c3c(O)ccc1c32 do in these assays?
KCNQ2 block: inactive

Results for COc1ccc(CC(=O)NNS(=O)(=O)c2ccc(F)cc2)cc1OC ?
KCNQ2 block: inactive; KCNQ2 pot: 0.35

What do the screens show for `COc1cc(C(=O)OCC(C)=O)cc(NC(=O)c2ccco2)c1OC`?
KCNQ2 block: inactive

How did CC(NC1CCCC1)c1ccccc1 (centres undefined) do in these assays?
KCNQ2 block: inactive; KCNQ2 pot: 0.98

Results for CCN(CC)C(=O)N1CCc2ccccc2C1CN1C(=O)c2ccccc2C1=O (centres undefined) ?
KCNQ2 block: -6.2*; KCNQ2 pot: -6.2

What do the screens show for `Cn1c2ccccc2c(=O)c2ccc(-c3ccc4c(c3)OCO4)cc21`?
KCNQ2 block: inactive

Results for Cc1ccc(N=Cc2cc(Br)cc(Cl)c2O)cc1 ?
KCNQ2 block: inactive; KCNQ2 pot: 12*

What do the screens show for `Cc1ccc(S(=O)(=O)NCc2c(-c3ccccc3)noc2C)cc1`?
KCNQ2 block: inactive

How did COc1ccc(CNc2nc(NCc3ccc(OC)cc3)n(C(C)=O)n2)cc1 do in these assays?
KCNQ2 block: inactive

What do the screens show for `CCOC(=O)c1c(N)sc(C(=O)OC)c1C`?
KCNQ2 block: inactive; KCNQ2 pot: 0.93

What do the screens show for `O=C(Nc1cccc(Cl)c1)c1cccc(N2C(=O)C3CC=CCC3C2=O)c1` (centres undefined)?
KCNQ2 block: -6*; KCNQ2 pot: -6

What do the screens show for `Cc1ccccc1N/C(SCc1ccc(Cl)cc1)=C(/C#N)C(=O)NCc1ccco1`?
KCNQ2 block: -7*; KCNQ2 pot: -7

Results for CC(C)(O)c1ccccc1CC[C@@H](SCC1(CC(=O)O)CC1)c1cccc(/C=C/c2ccc3ccc(Cl)cc3n2)c1 ?
KCNQ2 block: -6.4*; KCNQ2 pot: -6.4

How did CCC(=O)N(CCC(Cc1ccccc1)c1ccc2c(c1)OCO2)Cc1ccccc1F (centres undefined) do in these assays?
KCNQ2 block: inactive

What do the screens show for `Cc1ccccc1NS(=O)(=O)c1cc(C(=O)NCCSC2CCCCC2)ccc1C`?
KCNQ2 block: -5.8*; KCNQ2 pot: -5.8

What do the screens show for `COc1ccc(CNCCC(c2ccccc2)c2ccc(OC(C)C)cc2)cc1OC` (centres undefined)?
KCNQ2 block: inactive

How did CN1CCN(C2Cc3cc(F)ccc3Sc3ccc(Cl)cc32)CC1 (centres undefined) do in these assays?
KCNQ2 block: inactive

What do the screens show for `Cc1ccc(OCC(=O)N(c2ccccn2)C2CCCCC2)c(C)c1`?
KCNQ2 block: -6.4*; KCNQ2 pot: -6.4

Results for COc1ccc(Nc2nc(N3CCN(S(C)(=O)=O)CC3)nc3ccccc23)c(OC)c1 ?
KCNQ2 block: inactive

What do the screens show for `CCC(=O)Oc1ccc2ccccc2c1CNC(=O)c1ccccc1`?
KCNQ2 block: inactive

Results for O=C(Nc1ccc(F)cc1)C(NC1CCCCC1)c1ccccc1 (centres undefined) ?
KCNQ2 block: -6*; KCNQ2 pot: -6

Results for CCOc1ccc(CCNC(=O)C2CCCN(c3ncnc4c3nc3n4CCCCC3)C2)cc1 (centres undefined) ?
KCNQ2 block: inactive

How did O=C(COc1ccccc1)NC(NC(=S)Nc1ccccc1O)C(Cl)(Cl)Cl (centres undefined) do in these assays?
KCNQ2 block: -6.2*; KCNQ2 pot: -6.2

What do the screens show for `Cc1cccc2cc(CN(Cc3cccnc3)C(=O)c3cccs3)c3nnnn3c12`?
KCNQ2 block: inactive

How did CCOC(=O)CSc1nnc([C@H](Cc2ccccc2)NC(=O)OC(C)(C)C)o1 do in these assays?
KCNQ2 block: inactive

Results for CC(=O)Nc1ccc(C(=O)COC(=O)C2CC3CCCC(C2)C3=O)cc1 (centres undefined) ?
KCNQ2 block: inactive

How did O=C(NCc1nnc(SCc2ccc(F)cc2)n1-c1ccc(F)cc1)C12CC3CC(CC(C3)C1)C2 do in these assays?
KCNQ2 block: inactive; KCNQ2 pot: 0.34

What do the screens show for `N=c1n(Cc2ccccc2)c2ccccc2n1Cc1ccccc1`?
KCNQ2 block: inactive; KCNQ2 pot: 0.8

What do the screens show for `CCCCCN(C(=O)CCC(=O)OCc1cccc(F)c1)c1c(N)n(CCCC)c(=O)[nH]c1=O`?
KCNQ2 block: inactive

What do the screens show for `Cc1cccc(NC(=O)c2cnn(-c3ccccc3)c2C)c1C`?
KCNQ2 block: inactive

What do the screens show for `O=C1c2ccccc2C(=O)N1CC1c2ccccc2CCN1C(=O)C1CCCCC1` (centres undefined)?
KCNQ2 block: -6.9*; KCNQ2 pot: -6.9

What do the screens show for `CCn1c(=O)c(C(=O)NC(C)c2ccccc2)c(O)c2ccccc21` (centres undefined)?
KCNQ2 block: inactive

Results for C[C@]12CCC(=O)CC1=CCC1C3CC=C(C#N)[C@@]3(C)CC[C@@]12O (some centres undefined) ?
KCNQ2 block: inactive

Results for CC(C)OP(=O)(CCP(=O)(OC(C)C)OC(C)C)OC(C)C ?
KCNQ2 block: inactive; KCNQ2 pot: 0.66

Results for Cc1ccc(OCCC(=O)OCC(=O)NC(=O)NC2CCCC2)cc1 ?
KCNQ2 block: inactive; KCNQ2 pot: 0.05

What do the screens show for `Clc1cccc(/C=N/Nc2nnc(Cl)c3ccccc23)c1`?
KCNQ2 block: inactive

How did CCOC(=O)c1sc(NC(=S)NC(=O)c2ccco2)nc1C do in these assays?
KCNQ2 block: inactive; KCNQ2 pot: 5.7*

What do the screens show for `CC(C)N(C(=O)CSc1nc2ccccc2n1Cc1ccc(F)cc1)C(C)C`?
KCNQ2 block: -7.9*; KCNQ2 pot: -7.9

What do the screens show for `COc1cccc(CNC(=O)Cn2ccc3cc(S(=O)(=O)N4CCCCCC4)ccc32)c1OC`?
KCNQ2 block: inactive; KCNQ2 pot: 0.63

Results for CCC1CCCCN1C(=O)C1CC(c2cc(Cl)c(OC)cc2OC)=NO1 (centres undefined) ?
KCNQ2 block: -6.2*; KCNQ2 pot: -6.2

Results for Cc1cc(C)nc(/N=C(\NC(=O)C(C)(C)C)Nc2ccccc2)n1 ?
KCNQ2 block: inactive; KCNQ2 pot: 1.3
